Measured values taken from PubChem BioAssay (NCATS).
Records with an inconclusive call do not appear. Active and inactive are the calls of the source. Unless noted, calls follow the shape of the full dose curve.

Experiments:
[1] = biological target: Bile acid receptor (Homo sapiens) (UniProt Q96RI1); test: qHTS assay for small molecule antagonists of farnesoid X receptor signaling (AID 588526); also: % is scaled to controls: 0 for no effect and ±100 for the full control effect
Summary of the method: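 Beta-lactamase reporter antagonist mode: HEK293T FXR-UAS-bla cells, titrated compound, CDCA stimulation, 16 h 37 C, CCF4 dye 2 h RT. Data normalized to CDCA 50 uM and DMSO; Hill-fit IC50.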

[2] = biological target: Peroxisome proliferator-activated receptor gamma (Homo sapiens) (UniProt P37231); test: qHTS assay for small molecule antagonists of peroxisome proliferator-activated receptor gamma signaling (AID 588537; active = well fitted inhibition curve with a large enough effect in the signal ratio, with a control signal flat, not every such curve was filed as active; the % refers to the signal ratio;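 also: reporter cells co-stimulated with 50 nM rosiglitazone agonist during compound treatment; % of control where 0% means no effect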)
Summary of the method: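 Antagonist-mode β-lactamase reporter screen run as a titration series. HEK293 PPARγ-UAS-bla cells are stimulated with rosiglitazone (50 nM final) for 16 h, then CCF4 is read at 460/530 nm. Data are scaled between DMSO and rosiglitazone and fitted to the Hill equation.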

[3] = biological target: Thyroid hormone receptor beta (Homo sapiens) (UniProt P10828); test: qHTS assay for small molecule antagonists of thyroid hormone receptor beta signaling (AID 588547; active = well fitted inhibition curve with a large enough effect in the signal ratio, with a control signal flat, not every such curve was filed as active; the % refers to the signal ratio;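 also: cells stimulated with 0.4 nM T3 agonist during compound exposure; series mostly up to about 77 µM; % is scaled to controls: 0 for no effect and ±100 for the full control effect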); conditions: TR-UAS-bla HEK293, beta-lactamase ratio, antagonist mode, 18 h
Summary of the method: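 Inhibition of T3-driven (0.4nM final) beta-lactamase reporter activity was measured over 0.59 nM to 92 uM compound after 18 h at 37 C. The cells were GripTite HEK293 TR-UAS-bla in charcoal/dextran-stripped serum, with CCF4 ratio read-out and IC50 from Hill fits.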

[4] = qHTS assay for small molecule agonists of the antioxidant response element (ARE) signaling pathway (AID 651741; active = well fitted activation curve with a large enough effect in the signal ratio; the % refers to the signal ratio; also: potency is read from the fitted curve at half-maximal effect; as to activation: % of control where 0% means no effect)
Summary of the method: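 Beta-lactamase reporter under ARE control in HepG2 cells, 2,000 per well, was induced by 16 h compound treatment at 37 C. Read-out was fluorescence from LiveBLAzer B/G FRET substrate after 2 h at room temperature.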

[5] = qHTS assay for small molecule activators of the nuclear factor-kappa B (NF-kB) signaling pathway (AID 651749; active = well fitted activation curve with a large enough effect in the signal ratio; the % refers to the signal ratio; also: series mostly up to about 77 µM; % of control where 0% means no effect); conditions: NF-kB-bla ME-180 cells, beta-lactamase FRET ratio, 16 h; activation: hits give high values
Summary of the method: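 Activation measured after 16 hr compound treatment at 37C, 5% CO2, of 2,000 ME-180 cells/well stably expressing an NF-kB response element–driven beta-lactamase reporter, via FRET-disruption fluorescence.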

[6] = biological target: Vitamin D3 receptor (Homo sapiens) (UniProt P11473); test: qHTS assay for small molecule antagonists of vitamin D receptor signaling (AID 588541);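 also: receptor activated by calcitriol during compound treatment; series mostly up to about 77 µM; % is scaled to controls: 0 for no effect and ±100 for the full control effect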
Summary of the method: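 Antagonist-mode beta-lactamase reporter assay: HEK293T VDR-UAS-bla cells were exposed to titrated compound alongside 1-alpha,25-dihydroxyvitamin D3 at 3 nM final for 16 h. Values were normalized to the 50 nM agonist control and DMSO basal, with IC50 and efficacy from Hill equation fits.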

[7] = biological target: Androgen receptor (Homo sapiens) (UniProt P10275); test: qHTS assay for small molecule antagonists of androgen receptor signaling (AID 588516; active = well fitted curve in the direction sought with a large enough effect in the signal ratio, with a control signal flat, not every such curve was filed as active; the % refers to the signal ratio; also: % is scaled to controls: 0 for no effect and ±100 for the full control effect)
Summary of the method: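 AR-UAS-bla-GripTite HEK 293 cells (2000/well, 5 h at 37 C) received compound titrations, then R1881 at 10 nM final; after 16 h at 37 C, CCF4 dye 2 h RT, beta-lactamase fluorescence read; IC50 from Hill fits.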

[8] = biological target: Androgen receptor (Homo sapiens) (UniProt P10275); test: qHTS assay for small molecule agonists of androgen receptor signaling (AID 588515; active = well fitted curve in the direction sought with a large enough effect in the signal ratio, with a control signal flat; the % refers to the signal ratio; also: % is scaled to controls: 0 for no effect and ±100 for the full control effect); conditions: AR-UAS-bla HEK293, beta-lactamase ratio, agonist 16 h; activation: hits give high values
Summary of the method: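 Stimulation of an AR-responsive β-lactamase reporter in GripTite HEK293 cells was measured after 16 h compound exposure at 37 °C, via CCF4 fluorescence after 2 h RT. EC50 from Hill fits, normalized to R1881 at 30 nM.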

Sequence of Androgen receptor (Homo sapiens) (P10275 whole entry, looked up): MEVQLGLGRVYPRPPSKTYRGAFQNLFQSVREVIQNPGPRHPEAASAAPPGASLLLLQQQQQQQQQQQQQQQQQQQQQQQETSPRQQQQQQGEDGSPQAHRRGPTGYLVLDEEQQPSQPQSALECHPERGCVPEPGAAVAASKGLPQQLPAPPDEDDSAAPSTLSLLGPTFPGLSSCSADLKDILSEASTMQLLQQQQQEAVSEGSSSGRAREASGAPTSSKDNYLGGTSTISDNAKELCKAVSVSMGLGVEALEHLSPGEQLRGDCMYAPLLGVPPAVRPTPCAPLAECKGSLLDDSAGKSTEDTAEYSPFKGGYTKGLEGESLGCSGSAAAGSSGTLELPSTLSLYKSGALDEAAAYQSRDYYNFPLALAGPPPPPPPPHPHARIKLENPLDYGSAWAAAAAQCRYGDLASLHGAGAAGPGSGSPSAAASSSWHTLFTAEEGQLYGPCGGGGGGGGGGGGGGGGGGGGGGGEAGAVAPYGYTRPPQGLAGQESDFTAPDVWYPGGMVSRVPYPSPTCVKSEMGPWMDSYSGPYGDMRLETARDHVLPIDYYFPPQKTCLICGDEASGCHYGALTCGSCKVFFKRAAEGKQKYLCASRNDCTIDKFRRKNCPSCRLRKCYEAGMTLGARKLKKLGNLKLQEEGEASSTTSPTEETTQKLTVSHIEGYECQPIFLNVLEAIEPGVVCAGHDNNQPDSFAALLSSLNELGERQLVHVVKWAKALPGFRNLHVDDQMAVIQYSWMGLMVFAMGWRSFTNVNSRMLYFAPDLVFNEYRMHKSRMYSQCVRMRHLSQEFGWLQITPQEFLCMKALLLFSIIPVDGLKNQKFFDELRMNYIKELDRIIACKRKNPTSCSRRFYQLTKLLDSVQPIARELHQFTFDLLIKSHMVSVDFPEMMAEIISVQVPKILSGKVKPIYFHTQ
Sequence of Thyroid hormone receptor beta (Homo sapiens) (P10828 whole entry, looked up): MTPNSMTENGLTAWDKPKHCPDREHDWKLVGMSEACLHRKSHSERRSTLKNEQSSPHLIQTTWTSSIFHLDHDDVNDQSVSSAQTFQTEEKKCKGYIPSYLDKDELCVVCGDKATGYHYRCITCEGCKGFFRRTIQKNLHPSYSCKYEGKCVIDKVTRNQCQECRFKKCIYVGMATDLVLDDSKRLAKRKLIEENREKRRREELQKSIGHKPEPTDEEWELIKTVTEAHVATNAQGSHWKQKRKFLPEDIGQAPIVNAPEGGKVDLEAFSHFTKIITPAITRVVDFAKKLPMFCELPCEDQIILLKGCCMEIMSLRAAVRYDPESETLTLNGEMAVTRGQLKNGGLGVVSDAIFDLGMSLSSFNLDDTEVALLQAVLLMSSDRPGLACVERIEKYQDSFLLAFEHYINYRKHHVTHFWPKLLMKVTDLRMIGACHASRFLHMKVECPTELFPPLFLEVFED
Sequence of Bile acid receptor (Homo sapiens) (Q96RI1 whole entry, looked up): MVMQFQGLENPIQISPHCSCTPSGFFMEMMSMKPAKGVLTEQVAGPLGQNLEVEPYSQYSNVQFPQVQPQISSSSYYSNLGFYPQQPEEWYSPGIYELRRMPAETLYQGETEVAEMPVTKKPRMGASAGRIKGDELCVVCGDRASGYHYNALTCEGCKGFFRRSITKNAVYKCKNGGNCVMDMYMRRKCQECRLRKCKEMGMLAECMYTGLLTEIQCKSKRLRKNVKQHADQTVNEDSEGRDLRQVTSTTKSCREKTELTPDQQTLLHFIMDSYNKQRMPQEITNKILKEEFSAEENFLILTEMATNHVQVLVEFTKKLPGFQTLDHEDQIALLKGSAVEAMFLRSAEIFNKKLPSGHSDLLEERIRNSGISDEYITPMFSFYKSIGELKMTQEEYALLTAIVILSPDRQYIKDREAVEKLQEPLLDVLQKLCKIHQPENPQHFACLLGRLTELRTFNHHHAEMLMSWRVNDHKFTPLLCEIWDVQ
Sequence of Peroxisome proliferator-activated receptor gamma (Homo sapiens) (P37231 whole entry, looked up): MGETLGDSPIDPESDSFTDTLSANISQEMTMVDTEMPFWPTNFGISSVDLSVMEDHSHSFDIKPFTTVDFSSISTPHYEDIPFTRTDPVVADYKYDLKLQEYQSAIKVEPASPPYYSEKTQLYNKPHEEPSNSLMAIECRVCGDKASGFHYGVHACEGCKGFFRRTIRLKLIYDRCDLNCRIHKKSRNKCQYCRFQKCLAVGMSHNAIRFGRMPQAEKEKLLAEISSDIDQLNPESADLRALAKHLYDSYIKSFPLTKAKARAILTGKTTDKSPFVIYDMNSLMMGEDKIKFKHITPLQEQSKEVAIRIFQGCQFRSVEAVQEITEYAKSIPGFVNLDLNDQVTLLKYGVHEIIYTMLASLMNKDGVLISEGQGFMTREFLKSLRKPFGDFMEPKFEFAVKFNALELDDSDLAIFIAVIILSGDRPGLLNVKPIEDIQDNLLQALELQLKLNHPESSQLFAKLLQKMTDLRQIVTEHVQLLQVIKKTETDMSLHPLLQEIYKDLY
Sequence of Vitamin D3 receptor (Homo sapiens) (P11473 whole entry, looked up): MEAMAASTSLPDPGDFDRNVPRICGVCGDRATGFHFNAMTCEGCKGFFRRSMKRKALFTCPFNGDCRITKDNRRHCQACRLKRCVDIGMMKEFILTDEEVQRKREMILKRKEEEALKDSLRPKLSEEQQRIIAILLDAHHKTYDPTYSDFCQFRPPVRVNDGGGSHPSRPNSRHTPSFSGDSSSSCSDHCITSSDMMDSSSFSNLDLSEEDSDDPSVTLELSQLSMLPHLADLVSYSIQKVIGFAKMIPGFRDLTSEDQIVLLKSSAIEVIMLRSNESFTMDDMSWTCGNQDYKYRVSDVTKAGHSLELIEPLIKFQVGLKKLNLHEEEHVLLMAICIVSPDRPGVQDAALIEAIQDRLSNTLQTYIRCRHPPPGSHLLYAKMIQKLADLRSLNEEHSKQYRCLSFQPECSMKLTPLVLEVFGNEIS

CCC(C)OC(=O)N1CCCCC1CCO (centres undefined)
inactive: Potency [1] | Potency [2] | activity change % (negative = inhibition) [3] -6.45% | Potency [4] | activation [5] -1.57%

CCCCC(CC)COP(=O)(O)OCC(CC)CCCC (centres undefined)
inactive: Potency [1] | Potency [6] | activity change % (negative = inhibition) [3] -4.02%
active: Potency [4] 54.5 µM

O=C(O)CCCCCCC(=O)O
inactive: Potency [1] | Potency [2] | Potency [6]

CCCCC(CC)COC(=O)c1ccc(C(=O)OCC(CC)CCCC)cc1 (centres undefined)
inactive: outcome [7] | Potency [1] | Potency [2] | Potency [4]

C=C(C)C(=O)OCC(CC)(COC(=O)C(=C)C)COC(=O)C(=C)C
inactive: Potency [1] | Potency [2] | Potency [4] | activation [5] 0.727%

CO[Si](CCCOCC1CO1)(OC)OC (centres undefined)
inactive: Potency [1] | Potency [2] | Potency [6] | activity change % (negative = inhibition) [3] 7.57% | Potency [4] | activation [5] -2.38%

OCc1cccc(Oc2ccccc2)c1
inactive: activation [8] 3.06% | outcome [7] | Potency [6] | activity change % (negative = inhibition) [3] 9.19% | Potency [4] | activation [5] 2.29%

CCCC/C=C\CCCCCCCCCC=O
inactive: Potency [1] | Potency [6] | Potency [4] | activation [5] -0.297%

Nc1cc(Cl)c(O)c(Cl)c1
inactive: activation [8] -4.43% | Potency [2] | activation [5] -1.35%
active: Potency [4] 12.2 µM

CCOc1ccc(NC(=O)OC(C)C)cc1OCC
inactive: Potency [1] | Potency [2] | Potency [6] | activity change % (negative = inhibition) [3] -11% | Potency [4] | activation [5] -0.916%

NC(=O)Cc1cccc2ccccc12
inactive: Potency [2] | Potency [4]

COc1cc(Cl)c(OC)cc1N
inactive: Potency [2] | Potency [6]

CCOCCOCCOCC
inactive: Potency [2] | Potency [6] | activity change % (negative = inhibition) [3] -11.8% | activation [5] -0.223%

CC(C)CC(C)(O)C#CC(C)(O)CC(C)C (centres undefined)
inactive: Potency [2] | Potency [6] | activity change % (negative = inhibition) [3] 20.8% | Potency [4] | activation [5] -0.882%

CCCCCCCCCCCCCCC
inactive: Potency [6] | activity change % (negative = inhibition) [3] 5.8% | activation [5] -1.21%

C1CCC2(CCCCO2)OC1
inactive: Potency [6] | activity change % (negative = inhibition) [3] 7.84% | Potency [4]

C=C(C)C(=O)OCCOCCOCCOC(=O)C(=C)C
inactive: Potency [2] | Potency [6] | activity change % (negative = inhibition) [3] -12.3% | Potency [4] | activation [5] -1.62%

CCOC(=O)C(C)Oc1ccc(Oc2nc3ccc(Cl)cc3o2)cc1 (centres undefined)
inactive: Potency [2] | Potency [6] | activation [5] 2.54%

COCCOCCOCCOC
inactive: Potency [2] | Potency [6] | activity change % (negative = inhibition) [3] 2.02% | activation [5] 0.99%

CCCCC(CC)COC(C)=O (centres undefined)
inactive: Potency [2] | Potency [6] | Potency [4] | activation [5] -1.18%

CC(C)(N=C=O)c1cccc(C(C)(C)N=C=O)c1
inactive: Potency [2] | Potency [6] | activity change % (negative = inhibition) [3] -9.67% | Potency [4] | activation [5] -0.946%

C=CCOc1nc(OCC=C)nc(OCC=C)n1
inactive: Potency [6] | activity change % (negative = inhibition) [3] 11.9% | activation [5] 0.86%

CC1=CC(=O)CC(C)(C)C1
inactive: Potency [2] | activity change % (negative = inhibition) [3] 1.58%

COC(=O)c1ccc(CNS(C)(=O)=O)cc1S(=O)(=O)NC(=O)Nc1nc(OC)cc(OC)n1
inactive: Potency [2] | Potency [6] | activation [5] 1.5%

COC(=O)c1ccc(I)cc1S(=O)(=O)NC(=O)Nc1nc(C)nc(OC)n1
inactive: Potency [2] | Potency [6] | activity change % (negative = inhibition) [3] -17% | Potency [4]

C=CC(=O)OCCOc1ccccc1
inactive: Potency [2] | Potency [6] | activity change % (negative = inhibition) [3] -3.52%

CCCCCCCCCCCCCCN(C)C
inactive: Potency [6] | Potency [4] | activation [5] -1.59%

COC(OC)(C(=O)c1ccccc1)c1ccccc1
inactive: Potency [2] | Potency [6] | activity change % (negative = inhibition) [3] -4.01% | Potency [4] | activation [5] 0.121%

CCCCCCC(O)CCCCCCCCCCC(=O)OC (centres undefined)
inactive: activity change % (negative = inhibition) [3] -2.76% | Potency [4] | activation [5] -0.158%

CC(C)CCCCOC(=O)c1ccccc1C(=O)OCCCCC(C)C
inactive: Potency [2] | activation [5] -2.54%

CCNc1nc(NC(C)CC)nc(OC)n1 (centres undefined)
inactive: Potency [2] | Potency [6] | Potency [4]

CC(C)C(=O)OC(=O)C(C)C
inactive: Potency [6] | activity change % (negative = inhibition) [3] 8.71%

O=C(c1ccccc1)c1ccc(O)c(O)c1O
inactive: Potency [6]

Oc1ccc(Nc2ccccc2)cc1
active: Potency [4] 24.3 µM
inactive: activity change % (negative = inhibition) [3] -3.3% | activation [5] -2.8%

CC(=O)c1c(C)c([N+](=O)[O-])c(C(C)(C)C)c([N+](=O)[O-])c1C
inactive: Potency [2] | Potency [6] | activity change % (negative = inhibition) [3] 11% | activation [5] -2.72%

CCCCCOC(=O)COc1cc(N2C(=O)C3=C(CCCC3)C2=O)c(F)cc1Cl
inactive: Potency [6] | activity change % (negative = inhibition) [3] 4.65%

O=C(O)c1cc(O)c2ccccc2c1O
active: Potency [4] 7.7 µM

CCCCCCCC/C=C\CCCCCCCCO
inactive: Potency [2] | Potency [6] | activity change % (negative = inhibition) [3] -5.71% | Potency [4] | activation [5] -1.39%

CCCCC(CC)COC(=O)CS (centres undefined)
inactive: Potency [6] | activity change % (negative = inhibition) [3] 1.03% | activation [5] 1.76%

CCCCCCCC/C=C\CCCCCCCC(=O)OC
inactive: Potency [2] | Potency [6] | activation [5] -2.39%

CCCCCCCCCCCCN
inactive: Potency [2] | activity change % (negative = inhibition) [3] -7.43% | Potency [4] | activation [5] -1.82%

CCCCOCCOCCO
inactive: Potency [2] | activity change % (negative = inhibition) [3] 15.3% | Potency [4] | activation [5] -0.601%

CCCCCCCC[Si](OCC)(OCC)OCC
inactive: Potency [2] | Potency [6] | activity change % (negative = inhibition) [3] 3.89% | Potency [4] | activation [5] 1.32%
